Measurements from PubChem BioAssay AID1159580 (chemical genetic matrix, 2015).
The campaign covered roughly 5,500 compounds. About 2,000 (36%) were called active. About 18% were inconclusive and are not listed. No stated cut-off is given here; in the data, active means normalized growth mostly below about 0.91 (no sharp cut-off); inconclusive means no clear call, values can overlap the other calls; inactive means mostly above about 0.92. The list shows a part of the results.

Assay: chemical genetic growth profiling, strain panel (AID 1159580);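 further: tested at 20 µM; growth read once vehicle control cultures reached saturation at 30 °C; 1 = growth at the plate median or of vehicle wells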
Settings: S. cerevisiae deletion strains, growth OD

Measured: normalized growth

O=C(CC(=O)c1ccccc1)c1ccccc1
active: locus YAL021C, strain ccr4, stronger effect = lower value 0.0705 | locus YAL026C, strain drs2, stronger effect = lower value 0.175 | locus YAL030W, strain snc1, stronger effect = lower value 0.318 | locus YBL061C, strain skt5, stronger effect = lower value 0.12 | locus YBR009C, strain hhf1, stronger effect = lower value 0.194 | locus YBR023C, strain chs3, stronger effect = lower value 0.211 | locus YBR171W, strain sec66, stronger effect = lower value 0.735 | locus YBR231C, strain swc5, stronger effect = lower value 0.177 | locus YBR279W, strain paf1, stronger effect = lower value 0.453 | locus YCL011C, strain gbp2, stronger effect = lower value 0.3 | locus YCL016C, strain dcc1, stronger effect = lower value 0.43 | locus YCL069W, strain vba3, stronger effect = lower value 0.362 | locus YCR088W, strain abp1, stronger effect = lower value 0.462 | locus YDL005C, strain med2, stronger effect = lower value 0.596 | locus YDL040C, strain nat1, stronger effect = lower value 0.698 | locus YDR001C, strain nth1, stronger effect = lower value 0.639 | locus YDR069C, strain doa4, stronger effect = lower value 0.0695 | locus YDR137W, strain rgp1, stronger effect = lower value 0.135 | locus YDR159W, strain sac3, stronger effect = lower value 0.541 | locus YDR195W, strain ref2 0.516 | locus YDR297W, strain sur2, stronger effect = lower value 0.192 | locus YDR334W, strain swr1, stronger effect = lower value 0.152 | locus YDR335W, strain msn5, stronger effect = lower value 0.227 | locus YDR392W, strain spt3, stronger effect = lower value 0.396 | locus YEL003W, strain gim4, stronger effect = lower value 0.379 | locus YEL037C, strain rad23, stronger effect = lower value 0.342 | locus YEL061C, strain CIN8 (second series), stronger effect = lower value 0.437 | locus YER015W, strain faa2, stronger effect = lower value 0.122 | locus YER016W, strain bim1, stronger effect = lower value 0.544 | locus YER111C, strain swi4, stronger effect = lower value 0.204 | locus YER155C, strain BEM2 (second series), stronger effect = lower value 0.381 | locus YFR010W, strain ubp6, stronger effect = lower value 0.171 | locus YGL167C, strain pmr1, stronger effect = lower value 0.166 | locus YGL173C, strain kem1, stronger effect = lower value 0.119 | locus YGL227W, strain vid30, stronger effect = lower value 0.725 | locus YGL240W, strain doc1, stronger effect = lower value 0.457 | locus YGL253W, strain hxk2, stronger effect = lower value 0.147 | locus YHR013C, strain ard1, stronger effect = lower value 0.14 | locus YHR027C, strain rpn1, stronger effect = lower value 0.0797 | locus YHR030C, strain SLT2, stronger effect = lower value 0.515 | locus YHR079C, strain IRE1, stronger effect = lower value 0.468 | locus YHR142W, strain chs7, stronger effect = lower value 0.171 | locus YJL092W, strain hpr5, stronger effect = lower value 0.432 | locus YJL095W, strain BCK1 (second series), stronger effect = lower value 0.108 | locus YJL095W, strain BCK1, stronger effect = lower value 0.524 | locus YJL115W, strain asf1, stronger effect = lower value 0.546 | locus YJL129C, strain trk1, stronger effect = lower value 0.596 | locus YJL154C, strain vps35, stronger effect = lower value 0.237 | locus YJL164C, strain tpk1, stronger effect = lower value 0.154 | locus YJL166W, strain qcr8, stronger effect = lower value 0.16 | locus YJR066W, strain TOR1, stronger effect = lower value 0.565 | locus YKL160W, strain elf1, stronger effect = lower value 0.578 | locus YKR026C, strain gcn3, stronger effect = lower value 0.685 | locus YKR091W, strain srl3, stronger effect = lower value 0.527 | locus YLL001W, strain dnm1, stronger effect = lower value 0.363 | locus YLL026W, stronger effect = lower value 0.373 | locus YLL041C, strain sdh2, stronger effect = lower value 0.328 | locus YLR027C, strain aat2, stronger effect = lower value 0.261 | locus YLR113W, strain HOG1, stronger effect = lower value 0.348 | locus YLR221C, strain rsa3, stronger effect = lower value 0.284 | locus YLR258W, strain gsy2, stronger effect = lower value 0.234 | locus YLR262C, strain YPT6 (second series), stronger effect = lower value 0.101 | locus YLR320W, strain mms22, stronger effect = lower value 0.207 | locus YLR342W, strain FKS1, stronger effect = lower value 0.344 | locus YLR357W, strain rsc2, stronger effect = lower value 0.471 | locus YLR370C, strain arc18, stronger effect = lower value 0.147 | locus YLR384C, strain iki3, stronger effect = lower value 0.437 | locus YML120C, strain ndi1, stronger effect = lower value 0.498 | locus YMR058W, strain fet3, stronger effect = lower value 0.0728 | locus YMR125W, strain sto1, stronger effect = lower value 0.82 | locus YMR129W, stronger effect = lower value 0.393 | locus YMR205C, strain PFK2, stronger effect = lower value 0.242 | locus YMR231W, strain pep5, stronger effect = lower value 0.0832 | locus YNL071W, strain lat1, stronger effect = lower value 0.351 | locus YNL183C, strain NPR1, stronger effect = lower value 0.517 | locus YNL209W, strain ssb2, stronger effect = lower value 0.0845 | locus YNL248C, strain rpa49, stronger effect = lower value 0.552 | locus YNL322C, strain KRE1 (second series), stronger effect = lower value 0.619 | locus YNR049C, strain mso1, stronger effect = lower value 0.434 | locus YOR001W, strain rrp6, stronger effect = lower value 0.45 | locus YOR070C, strain gyp1, stronger effect = lower value 0.575 | locus YOR080W, strain dia2, stronger effect = lower value 0.127 | locus YOR083W, strain WHI5, stronger effect = lower value 0.186 | locus YOR106W, strain vam3, stronger effect = lower value 0.0633 | locus YOR231W, strain MKK1, stronger effect = lower value 0.497 | locus YOR265W, strain rbl2, stronger effect = lower value 0.179 | locus YOR270C, strain vph1, stronger effect = lower value 0.105 | locus YOR290C, strain snf2, stronger effect = lower value 0.391 | locus YPL051W, strain arl3, stronger effect = lower value 0.102 | locus YPL078C, strain atp4, stronger effect = lower value 0.414 | locus YPL106C, strain sse1, stronger effect = lower value 0.416 | locus YPL240C, strain hsp82, stronger effect = lower value 0.4 | locus YPL256C, strain CLN2, stronger effect = lower value 0.57
